# Screening results deposited in PubChem by The Scripps Research Institute Molecular Screening Center.
# PPARg SRC-2 ag = PPARgamma-driven SRC-2 recruitment agonism; PPARgamma LBD-SRC-2 recruitment, biochemical; AID 1032; activation, % at 8 µM; P37231; 200,000 tested, 0.34% active;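 further: 0% = vehicle and 100% = reference agonist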
# SRC3 TRFRET art = TR-FRET artefact, counter-screen to PPARgamma/SRC-3 agonist assay; PPARgamma/SRC-3 format; active compounds read high; TR-FRET ratio at 8 µM; 99,000 tested, 0.39% active; AID 1048; in the data active means TR-FRET ratio above about 2000
# PPARg SRC3 recr = promotes SRC-3 coactivator recruitment by human PPARgamma. P37231. biochemical PPARgamma/SRC-3 coactivator recruitment assay. activation, % at 8 µM. 200,000 tested, 0.26% active. AID 731; in the data active means activation above about 23%;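 further: 0% = DMSO and 100% = reference agonist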
# PPARg SRC1 recr = PPARgamma-driven SRC-1 recruitment agonism; PPARgamma-SRC-1 coactivator recruitment biochemical assay; 200,000 tested, 0.41% active; P37231; activation, % at 8 µM; in the data active means activation above about 19%;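 further: 0% = DMSO and 100% = reference agonist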
# SRC1 TRFRET art = flags TR-FRET format artefacts in PPARgamma SRC-1 recruitment agonist screen | TR-FRET ratio at 8 µM | TR-FRET detection artefact counter-screen, emission ratio; active compounds read high | 99,000 tested, 0.34% active; in the data active means TR-FRET ratio above about 2300
# TR-FRET SRC-2 ct = flags TR-FRET format artefacts in PPARgamma SRC-2 recruitment agonist screen; TR-FRET artefact counter-screen; active compounds read high; AID 1049; TR-FRET ratio at 8 µM; 200,000 tested, 0.4% active; in the data active means TR-FRET ratio above about 2000
# PPARg SRC2 conf = human PPARgamma SRC-2 recruitment agonism, confirmation. 790 tested, 52% active. biochemical SRC-2 recruitment by PPARgamma. activation, % at 8 µM. shares compounds with PPARg SRC3 recr;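 further: 0% = vehicle alone and 100% = reference agonist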
# PPARg SRC1 ag = confirmation of agonists of SRC-1 recruitment by human PPARgamma. AID 1300. activation, % at 8 µM. shares compounds with PPARg SRC3 recr. 790 tested, 43% active. PPARgamma–SRC-1 coactivator recruitment biochemical assay; in the data active means activation above about 20%;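 further: 0% = vehicle wells and 100% = reference agonist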
# PPARg SRC3 ag = human PPARgamma SRC-3 recruitment agonism, confirmation | shares compounds with PPARg SRC3 recr | biochemical PPARgamma-SRC-3 coactivator recruitment, agonist mode | activation, % at 8 µM | 790 tested, 29% active; in the data active means activation above about 24%;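 further: 0% = vehicle wells and 100% = reference agonist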
# Target sequence (P37231 whole entry, looked up): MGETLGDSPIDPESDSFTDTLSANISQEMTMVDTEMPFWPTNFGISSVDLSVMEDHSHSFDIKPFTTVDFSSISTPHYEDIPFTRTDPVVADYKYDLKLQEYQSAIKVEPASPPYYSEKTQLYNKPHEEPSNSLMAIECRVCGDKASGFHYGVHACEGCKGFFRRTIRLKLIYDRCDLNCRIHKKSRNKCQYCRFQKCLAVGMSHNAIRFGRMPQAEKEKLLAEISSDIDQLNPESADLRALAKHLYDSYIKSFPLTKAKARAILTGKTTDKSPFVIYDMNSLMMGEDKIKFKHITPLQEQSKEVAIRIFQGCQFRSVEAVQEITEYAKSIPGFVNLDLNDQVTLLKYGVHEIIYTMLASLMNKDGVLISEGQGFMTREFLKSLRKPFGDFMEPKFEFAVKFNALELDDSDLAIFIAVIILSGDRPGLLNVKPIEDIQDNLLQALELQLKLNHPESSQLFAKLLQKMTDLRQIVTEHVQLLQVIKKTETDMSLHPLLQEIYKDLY
# Target sequence (Q9Y6Q9 whole entry, looked up): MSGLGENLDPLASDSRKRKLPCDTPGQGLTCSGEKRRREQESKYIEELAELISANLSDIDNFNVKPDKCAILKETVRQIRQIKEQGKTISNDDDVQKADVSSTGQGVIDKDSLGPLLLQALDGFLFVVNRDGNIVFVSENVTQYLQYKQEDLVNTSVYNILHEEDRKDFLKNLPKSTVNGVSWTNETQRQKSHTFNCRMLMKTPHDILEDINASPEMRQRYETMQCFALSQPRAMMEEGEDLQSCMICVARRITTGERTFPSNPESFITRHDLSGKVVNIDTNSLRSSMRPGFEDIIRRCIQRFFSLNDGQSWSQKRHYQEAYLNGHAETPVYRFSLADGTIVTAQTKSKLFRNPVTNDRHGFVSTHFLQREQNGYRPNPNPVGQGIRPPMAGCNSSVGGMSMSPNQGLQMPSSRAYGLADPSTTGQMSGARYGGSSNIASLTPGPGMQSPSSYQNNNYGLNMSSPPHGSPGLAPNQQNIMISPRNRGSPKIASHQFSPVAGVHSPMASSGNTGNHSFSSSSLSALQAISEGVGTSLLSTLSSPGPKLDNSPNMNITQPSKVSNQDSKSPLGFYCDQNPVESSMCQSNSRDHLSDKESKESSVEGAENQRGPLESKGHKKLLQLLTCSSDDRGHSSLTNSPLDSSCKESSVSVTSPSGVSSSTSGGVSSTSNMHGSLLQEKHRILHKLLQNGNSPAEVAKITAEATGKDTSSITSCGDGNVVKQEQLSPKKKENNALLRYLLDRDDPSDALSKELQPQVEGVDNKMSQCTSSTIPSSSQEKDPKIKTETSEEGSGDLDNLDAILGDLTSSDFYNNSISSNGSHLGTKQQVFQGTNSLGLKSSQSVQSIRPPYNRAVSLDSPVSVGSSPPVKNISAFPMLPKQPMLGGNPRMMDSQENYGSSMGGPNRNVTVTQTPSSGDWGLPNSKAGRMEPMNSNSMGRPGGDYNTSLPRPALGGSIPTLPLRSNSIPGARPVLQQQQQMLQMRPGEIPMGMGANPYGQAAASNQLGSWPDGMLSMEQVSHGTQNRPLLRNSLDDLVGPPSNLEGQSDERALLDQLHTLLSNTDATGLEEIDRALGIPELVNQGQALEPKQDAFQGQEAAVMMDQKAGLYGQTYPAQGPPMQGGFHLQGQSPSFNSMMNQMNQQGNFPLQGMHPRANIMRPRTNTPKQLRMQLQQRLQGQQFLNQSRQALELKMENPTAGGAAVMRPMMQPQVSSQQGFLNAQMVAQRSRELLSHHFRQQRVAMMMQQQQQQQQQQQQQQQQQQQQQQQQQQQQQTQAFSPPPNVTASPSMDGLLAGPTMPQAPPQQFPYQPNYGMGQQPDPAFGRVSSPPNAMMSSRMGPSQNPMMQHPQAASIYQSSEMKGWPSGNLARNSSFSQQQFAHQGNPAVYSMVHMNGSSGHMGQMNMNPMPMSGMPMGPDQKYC
# * hit, by the source's call; x = not tested or not shown. Rows were chosen to be rich in hits. Some 0.84% of all compounds tested hit in one or more screens of this group. Unless noted, no stated cut-off is given here; in the data, active means activation above about 22%; inactive means the rest.
SMILES,PPARg SRC-2 ag,SRC3 TRFRET art,PPARg SRC3 recr,PPARg SRC1 recr,SRC1 TRFRET art,TR-FRET SRC-2 ct,PPARg SRC2 conf,PPARg SRC1 ag,PPARg SRC3 ag
CCOc1ccccc1CNC(=O)c1nn(CC)cc1[N+](=O)[O-],1,1575,0,8,1656,1609,x,x,x
Clc1ccc(Sc2cc(Cl)c(-c3ccccc3)nn2)cc1,-5,x,5,-15,x,1388,x,x,x
c1ccc(CSc2ccc(-c3cccnc3)nn2)nc1,4,1557,10,7,1740,1768,x,x,x
Cn1c(=O)cc(SCC(=O)NCCCN2CCN(c3ccccc3F)CC2)c2ccccc21,92*,x,125*,90*,x,4083*,52*,34*,36*
COc1ccc(-c2nc(CN(CC3CCC(=O)N3)C(C)C)c(C)o2)c(C)c1C (centres undefined),-2,1665,-1,7,2156,1758,x,x,x
CCOC(=O)c1sc(-c2ccc(Br)cc2)cc1N,15,x,6,5,x,1901,x,x,x
CCOC(=O)CSc1cc(=O)n(C)c2cc(Cl)ccc12,68*,x,97*,77*,x,3535*,43*,26*,28*
NS(=O)(=O)c1ccc(CCNC(=O)c2cc(-c3ccccn3)nc3ccc(Br)cc23)cc1,11,2530*,15,22*,2153,1850,5,5,6
Cn1c(=O)cc(SCC(=O)N2CCCC2)c2ccccc21,35*,2626*,20,30*,2601*,2431*,37*,24*,26*
CCN(CCCNC(=O)CCCOc1cc(=O)n(C)c2ccccc12)Cc1ccccc1,6,1652,5,4,1714,1638,x,x,x
COc1cc(-c2nc(CN(C)Cc3nnc(C)o3)c(C)o2)ccc1F,0,1659,6,2,1940,1630,x,x,x
Cc1ccc(C(=O)NCCc2ccc(S(=O)(=O)N3CCCC3)cc2)cc1,0,1782,0,4,1940,1639,x,x,x
Cc1ccc(NC(=O)COc2ccc(S(=O)(=O)N3CCOCC3)cc2)cc1,0,x,-10,-10,x,1498,x,x,x
COc1ccccc1-c1nnc(SC2CCc3ccccc3NC2=O)s1 (centres undefined),69*,x,42*,31*,x,2323*,49*,39*,33*
NC(=O)CSc1ncnc2c1oc1ccccc12,110*,x,153*,120*,x,4661*,76*,55*,53*
Cc1cccc(-n2c(=S)[nH]c3sc4c(c3c2=O)CCc2ccccc2-4)c1,36*,2699*,21,26*,2821*,2315*,34*,22*,24*
C=CCn1c(NS(=O)(=O)c2ccccc2)c(S(=O)(=O)c2ccc(C)cc2)c2nc3ccccc3nc21,24*,1561,48*,39*,1803,1450,4,7,10
O=C(/C=C/c1ccco1)c1ccc(NC(=O)C23CC4CC(CC(C4)C2)C3)cc1,-1,1617,4,6,1578,1623,x,x,x
CCOc1ccccc1-c1c2cc(O)c(=O)cc-2oc2cc(O)c(O)cc12,17,1809,6,4,1827,1524,x,x,x
CN(C)c1ccc(NC(=O)Nc2ccc3snnc3c2)cc1,21,x,36*,23*,x,1850,4,1,3
O=C(O)C1=C[C@@H](c2csc3ccccc23)C[C@@H](OCc2ccc(CO)cc2)O1,6,1610,4,1,1697,1553,x,x,x
COc1ccc(N2C(=O)CSC2c2ccccc2[N+](=O)[O-])cc1 (centres undefined),4,1612,2,-6,1701,1396,x,x,x
N#Cc1c(Cl)nc(SCc2ccccc2)nc1-c1ccccc1,67*,x,70*,59*,x,2883*,80*,65*,54*
CCOC(=O)c1sc2nc(C)[nH]c(=S)c2c1C,35*,2353*,20,25*,2663*,2175*,30*,23*,21
Cc1cc2ccccc2n1CCNC(=O)c1ccc(S(=O)(=O)N2CCCCC2)cc1,26*,x,44*,24*,x,3753*,93*,80*,70*
SMILES,PPARg SRC-2 ag,SRC3 TRFRET art,PPARg SRC3 recr,PPARg SRC1 recr,SRC1 TRFRET art,TR-FRET SRC-2 ct,PPARg SRC2 conf,PPARg SRC1 ag,PPARg SRC3 ag
O=C(NNS(=O)(=O)c1ccc(F)c(Cl)c1)c1cccc(S(=O)(=O)N2CCOCC2)c1,5,1712,4,7,2152,1643,x,x,x
Cc1cc(NC(=O)c2cc(-c3ccc(C)s3)nc3ccccc23)no1,-3,x,-1,-4,x,1773,x,x,x
Cc1ccccc1C(C(=O)NC1CCCCC1)N(C(=O)CNC(=O)c1ccco1)c1cccnc1 (centres undefined),4,1756,5,1,1835,1677,x,x,x
O=C(COC(=O)c1sc2cc(F)ccc2c1Cl)Nc1ncc(Cl)cc1Cl,2,1602,1,-3,1944,1600,x,x,x
CCCCn1c(SCc2nc(N)nc(Nc3ccccc3C)n2)nc2ccccc2c1=O,-5,x,-10,-2,x,1460,x,x,x
Cc1ccc(OCC(=O)NNC(=O)C(=O)NC(C)(C)C)cc1,7,1508,7,21*,2454*,1515,x,x,x
COCC(C)Nc1nc(C)c(C(C)=O)s1 (centres undefined),1,1629,-3,6,1860,1659,x,x,x
CCn1c(COc2cc(C)ccc2C(C)C)nnc1SCC(=O)Nc1nccs1,5,1415,-2,-15,1520,1561,x,x,x
COc1ccccc1Cn1c(=O)c2ccccc2n2c(Sc3ncnc4sccc34)nnc12,8,x,29*,26*,x,3587*,9,9,6
CCOc1ccc(CNc2ccc(N3CCCC3)cc2)cc1,29*,x,22,12,x,1770,11,5,6
Cc1ccc2nc(NC(=O)CSc3ncnc4c3oc3ccccc34)sc2c1,10,x,14,30*,x,1748,33*,22*,19
OCC1CCCN(Cc2cn(Cc3ccccc3)nc2-c2cc3ccccc3o2)C1 (centres undefined),-5,1562,2,-4,1622,1367,x,x,x
O=C(COc1ccc2ccccc2c1)NCCNC(=O)COc1ccc2ccccc2c1,39*,x,47*,38*,x,2532*,52*,48*,34*
CC(=O)c1cnc(-c2ccccc2Cl)s1,15,1925,13,22*,2031,1855,20,12,10
Cc1ccc2nc(-c3ccc(SCC(=O)O)nc3)[nH]c2c1,7,x,12,11,x,1849,x,x,x
CS(=O)(=O)Nc1ccccc1C(=O)NCc1ccco1,20,x,26*,1,x,1638,7,4,5
O=C(O)c1cccnc1SCC(=O)N1CCCCCC1,5,x,8,20*,x,1613,4,6,1
O=C(CN1CCN(c2ccccc2O)CC1)Nc1ccc2c(c1)CCC2,-4,1470,3,0,1957,1585,x,x,x
